Experimental findings from PubChem BioAssay AID504833 (Johns Hopkins Ion Channel Center, 2011) are described below.

Molecules are shown by their SMILES. About 2,200 (88%) of roughly 2,500 compounds were called active. The set was probably picked from earlier hits. A selection follows. A number with no mark means an inactive call.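 The calls were made as follows: active = primary screen active, with duplicate mean activation above negative control mean plus 3 SD (cut at about 11% in these data); inactive = the rest.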

The target in this assay is High affinity choline transporter 1 (Homo sapiens) (UniProt Q9GZV3). Put plainly: human choline transporter potentiators – cell-based, membrane potential dye, duplicate, confirmation (AID 504833). The settings on record: CHT-expressing cells, membrane potential dye fluorescence (FDSS); at 10 µM; stronger effect = higher value; % of choline EC20–EC90 response window; HEK293 expressing CHT LV-AA mutant; choline added at its EC20.
Sequence of High affinity choline transporter 1 (Homo sapiens) (Q9GZV3 whole entry, looked up): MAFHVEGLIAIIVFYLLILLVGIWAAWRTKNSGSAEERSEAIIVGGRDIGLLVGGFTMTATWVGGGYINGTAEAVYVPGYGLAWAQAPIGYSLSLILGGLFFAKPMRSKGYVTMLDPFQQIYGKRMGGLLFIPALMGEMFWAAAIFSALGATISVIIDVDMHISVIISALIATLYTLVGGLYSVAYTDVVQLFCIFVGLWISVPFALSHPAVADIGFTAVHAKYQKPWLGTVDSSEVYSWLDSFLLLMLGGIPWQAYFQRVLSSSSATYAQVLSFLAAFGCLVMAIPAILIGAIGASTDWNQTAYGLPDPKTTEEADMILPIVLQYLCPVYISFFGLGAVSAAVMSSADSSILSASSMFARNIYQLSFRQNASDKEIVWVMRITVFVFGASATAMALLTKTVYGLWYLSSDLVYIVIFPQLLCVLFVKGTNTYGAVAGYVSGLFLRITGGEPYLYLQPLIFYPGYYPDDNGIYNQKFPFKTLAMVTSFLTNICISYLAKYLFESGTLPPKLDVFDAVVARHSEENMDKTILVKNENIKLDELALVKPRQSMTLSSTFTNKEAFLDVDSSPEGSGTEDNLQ
Regarding `Clc1ccc(C[n+]2cc(-c3ccc(Cl)cc3)n3c2CCC3)cc1`, the activation was 57.3% (active). Consider `COc1ccc2nc(/N=C(\N)NC(=O)Nc3ccccc3)nc(C)c2c1`, for which the activation is 6.06%. Take `CCn1cc(S(=O)(=O)c2cccc(C)c2)c(=O)c2cc(F)c(N3CCN(C)CC3)cc21`: the activation is 52.5% (active). Then `CCCCN(CCCC)CC(O)Cn1c2ccccc2c(=O)c2ccccc21` (stereo not drawn), with 44.6% (active); and `Cc1cccn2c(=O)c3cc(C#N)c(=O)n(CCCN4CCOCC4)c3nc12`, with 42.7% (active); and `CC(=O)N1CC[n+]2c(-c3ccc([N+](=O)[O-])cc3)csc21`, with 38.1% (active). As for `Cc1c(CCOC(=O)CC23CC4CC(CC(C)(C4)C2)C3)sc[n+]1Cc1ccc([N+](=O)[O-])cc1`, the figure is 26.9% (active); as for `CN1CCc2c(sc3c2c(NCc2ccco2)nc2nnnn23)C1`, 73.5% (active); as for `O=C(Nc1ccccc1N1CCN(c2ccccc2)CC1)c1cccc(F)c1`, 36.2% (active). Then `Cn1c(=O)[nH]c(=O)c2c1nc(N1CCN(CCO)CC1)n2CCSc1nc2ccccc2s1`, with 69.4% (active); and `CCOC(=O)c1cccnc1NC(=O)c1ccncc1`, with 35.3% (active); and `CC1(C)Cc2c(sc3nc4n(c(=N)c23)CCCCC4)CO1`, with 40.2% (active). Regarding `Cc1nnc(C)c2c(C)n(N)c(C)c12`, the activation is 19.2% (active). On to `Cc1cc(NC(=O)c2cnn3cccnc23)n(-c2ccccc2)n1`, for which the activation was 52.8% (active). As for `CCOC(=O)c1cn(CC)c2cc(F)c(F)cc2c1=O`, the figure is 50.9% (active); as for `COc1ccc(Cn2c(-c3ccc(Cl)cc3)c[n+]3ccccc23)cc1`, 73.3% (active); as for `Cc1nc2ccccc2c(=O)n1CCCn1ccnc1`, 22.6% (active). Then `CCn1c(/C=C/Nc2ccccc2)[n+](CC)c2ccc(C(=O)OCC(F)(F)F)cc21`, with 68.4% (active); and `O=C1c2ccccc2C(=O)c2c1cccc2N1CCN(CCO)CC1`, with 47.2% (active). Take `COc1cc2c(cc1OC)C(Nc1ccc(S(N)(=O)=O)cc1)=NC(C)(C)C2`: the activation is 71.7% (active).

Turning to `COc1ccccc1NC(=O)CN(c1ccccc1OC)S(=O)(=O)c1ccccc1`, the activation was 12% (active).

As to `COc1cc2c(cc1OC)C(c1cccc([N+](=O)[O-])c1)=NCC2`, the activation is 68.6% (active). Then `Cc1nc(N=C(N)N)nc2c(C)cccc12`, with 49.8% (active). As for `Cc1cc(=O)oc2c(C)c(OC(C)C(=O)NC3CCN(Cc4ccccc4)CC3)ccc12` (stereo not drawn), the figure is 56.9% (active). Then `Nc1scc[n+]1Cc1cccc2cccnc12`, with 42.7% (active); and `CN1CCN(c2cc3c(cc2F)c(=O)c(C(=O)O)cn3CCF)CC1`, with 63.4% (active); and `CCN1CCCC1CNC(=O)c1cc2c(=O)n(C)c3ccccc3c2n1C` (stereo not drawn), with 44.7% (active). `COc1nc(N=C(N)N)nc2c(C)cccc12`: the activation was 40.5% (active). As to `CCCCCCCCCCOC(=O)Cn1c(COc2cccc(OC)c2)[n+](C)c2ccccc21`, the activation is 63.2% (active). As for `CN(C)c1ccnc(Nc2ccc(F)cc2)c1C#N`, the figure is 52.3% (active); as for `COc1cccc(C(=O)NC(=O)Nc2nc(C)cc(C(F)(F)F)n2)c1`, 49.4% (active). As for `O=C(c1ccc(F)c(S(=O)(=O)N2CCOCC2)c1)N(CCc1ccccc1)Cc1ccccc1`, the figure is 19.7% (active). For `CN(C)/C=C/C(=O)c1cnc2sccn2c1=O`, the activation is 42.8% (active).

Regarding `O=C(Nc1ccncc1)c1ccc(Cl)c([N+](=O)[O-])c1`, the activation was 35.4% (active). As for `CCCCCCCCCCOC(=O)Cn1c(COc2ccc(C)cc2)[n+](C)c2ccccc21`, the figure is 49.5% (active); as for `COC(=O)c1sc(C(F)(F)F)c(-c2ccccc2)c1S(=O)(=O)N(C)C`, 27.1% (active).

As to `Cc1ccc2c(c1)N(CC(=O)N(Cc1ccccn1)Cc1ccco1)C(=O)C(C(C)C)O2` (stereo not drawn), the activation was 30.6% (active).

For `Cc1nnc(-c2ccc(Oc3ccc(C)c(C)c3)c([N+](=O)[O-])c2)o1`, the activation was 15% (active). As for `CC(C)CC(COCc1ccc(Cl)cc1)N1CCN(C(=O)c2ccc(C(F)(F)F)cc2)CCC1=O` (stereo not drawn), the figure is 33.6% (active); as for `C=CCNc1nnc(C)c2ccccc12`, 55.7% (active); as for `C[C@H]1CCC(=O)N([C@H](CSc2ccccc2)Cc2ccccc2)CC1`, 12% (active).

`Cn1c(=NC(=O)c2cnccn2)sc2ccccc21`: the activation was 55.7% (active). As for `CCOc1ccc(C2c3[nH]c4ccccc4c3CCN2Cc2cccn2-c2ncccn2)cc1` (stereo not drawn), the figure is 17.1% (active); as for `CC(Sc1nc2ccccc2c(=O)n1Cc1ccco1)C(=O)c1ccccc1` (stereo not drawn), 16.9% (active). As for `Nc1ccccc1SCc1cc([N+](=O)[O-])cc2c1OCOC2`, the figure is 33.2% (active); as for `Cc1c(C)c2c(OCC(=O)N[C@@H](C(=O)O)c3ccccc3)cc3c(c2oc1=O)CCC(C)(C)O3`, 7.79%; as for `Cn1c(=O)n(Cc2ccco2)c(=N)c2c3c(sc21)CCCC3`, 30.6% (active).

Take `CN1CCN(c2nc(Nc3ccc(O)cc3)nc3ccccc23)CC1`: the activation is 44.2% (active).

For `CCCCn1c(N)c(N(CCC(C)C)C(=O)c2ccc(COc3ccccc3)o2)c(=O)[nH]c1=O`, the activation was 24.5% (active).

For `COc1ccc2c(c1)cc1n2CCN=C1NN`, the activation was 49% (active). As to `Clc1ccc(COn2c(-c3ccc(Cl)cc3Cl)nc3ncccc32)cc1`, the activation was 36.3% (active). With `COC(=O)c1ccc(C(NC(=O)OCc2ccccc2)/C(C)=C/[C@@H](C)C(=O)NCc2ccc(OC)c(OC)c2)cc1` (stereo partly drawn), the activation was 22.6% (active). Then `Cc1nc2c(-c3ccccc3)c(C)[nH]n2c(=O)c1Cl`, with 8.04%.

Take `Cc1ccccc1C(=O)NCC(c1ccco1)N1CCc2ccccc21` (stereo not drawn): the activation is 9.36%.

For the compound `CC(=O)c1ccccc1OCc1ccc(C(=O)c2ccccc2)cc1`, the activation was 25% (active). `Cc1ccc(-n2c(C)cc(/C=N\NC(=O)CC(=O)NC(C)C)c2C)cc1`: the activation was 33.2% (active). For `CC1=CC(C)(C)N(C(=O)CSc2nnc(-c3ccccc3)o2)c2ccc(C)cc21`, the activation is 7.25%.

Regarding `CCN1C(=NCCc2cccnc2)N[C@@H](c2ccccc2)[C@H](C(=O)OC)[C@H]1C`, the activation was 14% (active).

For the compound `COc1ccc(Nc2nnc(C)c3ccccc23)cc1`, the activation was 38.3% (active).

For `COc1ccccc1NC(=O)CSc1nnc(-c2ccoc2C)n1CCc1ccccc1`, the activation is 3.73%. `C[C@]1(C(=O)NCCc2c[nH]c3ccccc23)C=C[C@@H](Cc2ccccc2)N1C(=O)c1ccccc1`: the activation was 10.8% (active). Then `O=C(C1=C(O)C(=O)N(Cc2ccccc2)C1c1ccco1)c1ccco1` (stereo not drawn), with 9.6%; and `O=C(COC(=O)C1CCN(S(=O)(=O)c2ccc3c(c2)OCCO3)CC1)Nc1ccccc1OC(F)F`, with 4.44%. As for `N#C/C(=C\c1ccc(-c2cccc([N+](=O)[O-])c2)o1)C(=O)NCCN1CCOCC1`, the figure is 15.6% (active).

On to `N#Cc1ccc(/C=C2\CCn3c2nc2cc(C(=O)O)ccc2c3=O)cc1`, for which the activation is 48.6% (active).

Turning to `COc1ccc(CC2c3cc(OC)c(OC)cc3CC[N+]2(C)CCC(=O)OCCCCCOC(=O)CC[N+]2(C)CCc3cc(OC)c(OC)cc3C2Cc2ccc(OC)c(OC)c2)cc1OC` (stereo not drawn), the activation was 35.7% (active). As for `CC(Nc1nc(N2CCN(CCO)CC2)nc2ccccc12)c1ccccc1` (stereo not drawn), the activation was 24.3% (active). Regarding `COc1ccc(C(O)(C2CCCCC2)C(CN2CCCC2)c2ccccc2)cc1` (stereo not drawn), the activation was 35.9% (active).

Consider `CN(C)c1cc(N)c2ccccc2n1` (tested in a mixture with another compound), for which the activation is 67.2% (active).

With `CC(C)(C)Nc1nc(-c2ccccn2)nc2ccccc12`, the activation is 57.4% (active). As to `COc1cc2nc(N3CCN(C(=O)[C@@H]4CCCO4)CC3)nc(N)c2cc1OC`, the activation was 43% (active). Then `Cn1c(=O)n(C)c2cc(C(=O)Nc3ccc4c(c3)OCO4)ccc21`, with 43.2% (active); and `O=C(NCCC1=CCCCC1)C1CCN(Cc2cnn(-c3ccccc3)c2-n2cccc2)CC1`, with 29.7% (active); and `O=[N+]([O-])c1ccc(N2CCNCC2)cc1NCc1cccnc1`, with 52.9% (active). As to `Cc1ccc(C(=O)C[n+]2cc(-c3ccccc3)n3c2CCCCC3)cc1`, the activation is 43.1% (active).

Consider `CCN1/C(=C/c2ccc3ccc(C)cc3[n+]2CC)Sc2ccccc21`, for which the activation was 3.38%.

`Cc1ccc(-n2c(SCC(=O)N3c4ccccc4Sc4ccccc43)nnc2-c2ccncc2)cc1`: the activation is 21.6% (active).

Take `Cc1ccc(C(=O)c2ccc(N3CCN(C)CC3)c([N+](=O)[O-])c2)cc1`: the activation was 9.27%.

For `CCN1CCN(c2ccc([N+](=O)[O-])cc2C(=O)c2ccc(Cl)cc2)CC1`, the activation is 50.4% (active). Take `CN(C)c1cc[n+](Cc2ccccc2)cc1`: the activation was 50.2% (active).

In the case of `N=c1c2c3c(sc2ncn1CCCN1CCOCC1)CCCCC3`, the activation was 72.9% (active). As for `N=c1c2c3c(sc2ncn1N)CCCCC3`, the activation is 42.9% (active). Consider `COc1ccc([N+](=O)[O-])cc1N(CC(O)CN(CC(C)C)CC(C)C)S(=O)(=O)c1ccc(C)cc1` (stereo not drawn), for which the activation is 37.9% (active).

In the case of `Cc1nc2ccccc2c2oc(C(=O)NCCCN3CCC(C)CC3)cc12`, the activation is 13.8% (active). Then `O=C(c1ccccc1F)N(Cc1ccccc1)Cc1ccccc1`, with 34.5% (active); and `CCN(CC)CCCNC(=O)c1cn(C)c2ccc(S(=O)(=O)N(C)C3CCCCC3)cc2c1=O`, with 32.9% (active). Then `CCN(CC)CCC(c1cc(OC)c(OC)c(OC)c1)c1c(OC)cc(OC)c2c(-c3ccccc3)cc(=O)oc12` (stereo not drawn), with 27.1% (active); and `COc1ccc(Nc2cc(C)nc(-n3nc(C)cc3C)n2)cc1`, with 12.6% (active). As for `O=Cc1ccc(OCc2cn3ccccc3n2)cc1`, the figure is 38.8% (active); as for `Cc1cc2c(cc1C)[n+](C)cn2CC(O)COCC1CC=CCC1` (stereo not drawn), 80.5% (active); as for `COc1ccccc1NC(=O)C1=C(C)Nc2nc3ccccc3n2C1c1cccs1` (stereo not drawn), 17.7% (active). For `Cc1cc(=O)oc2cc(OCCC[n+]3ccccc3)ccc12`, the activation is 61.4% (active).

Regarding `O=C(CCC1CCN(C(=O)c2cccc(Cl)c2F)CC1)Nc1ccccc1`, the activation was 24.5% (active).
